From PubChem
This is a sample that favours compounds with a hit; in the whole collection about 1.7% have one here.
HEK293 tox: cytotoxicity in counter-screen for GLP-1R inverse agonists | Potency, µM (series often up to 38.3 µM), hits mostly inhibitors | HEK293 cAMP-luciferase reporter cells, luminescence, 24 h | AID 624418 | hit rate 0.13% among 410,000;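 also: loss of luciferase light is scored as toxicity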
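Here, cytotoxicity is scored as loss of luminescence. The MLSMR collection was tested on cells seeded in medium containing 10% Nu serum, with a 24 hr compound exposure preceded by 12 hours of culture.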
LDHA inh: inhibitors of human lactate dehydrogenase A; P00338; activity change, % (values are at about 110 or 230 µM); hit rate 0.15% among 480,000; purified LDHA, NADH/diaphorase-resazurin fluorescence; stronger effect = lower value; in the data active = activity change below about -30%; inconclusive = mostly about -25% to -30%
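LDH5 2 nM; NADH 0.06 mM, pyruvate 0.2 mM; 200 mM Tris pH 7.4, EDTA, Tween-20; 5 min RT. Detection: diaphorase 0.133 mg/mL + resazurin 37 µM, fluorescence ex540/em590 at 0 and 20 min; normalized to enzyme-free and DMSO wells.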
GLP-1R agonist: agonists of human GLP-1 receptor; P43220; HEK293 GLP-1R CRE-luciferase, luminescence, 4-6 h; cells express a hypersensitive GLP-1R form; Potency, µM (top dose mostly 45.6 µM), usual class: activators; hit rate 0.007% among 380,000; AID 624172
IDH1 R132H inh: blocks human mutant IDH1 R132H enzyme. IDH1-R132H enzyme, NADPH consumption, diaphorase/resazurin fluorescence. Potency, µM (highest dose often 76.6 µM), usual class: inhibitors. hit rate 0.093% among 390,000; also: nearly all actives have a fitted effect of over 65% in size
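IDH1-R132H (0.5 ug/mL) preincubated 30 min with compound, then NADPH (0.016 mM) and alpha-KG (2 mM) added; 80 min at RT, pH 7.5. Remaining NADPH coupled via diaphorase/resazurin to fluorescence (540/590 nm); concentration-response curves normalized to no-enzyme control.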
GLP1R inv ag: GLP-1 receptor (human) inverse agonism. P43220. HEK293 GLP-1R CRE-luciferase, luminescence, 24 h; GLP-1R form is constitutively active. Potency, µM (top dose mostly 38.3 µM), most hits filed as inhibitors. hit rate 1.6% among 410,000; also: nearly all actives have a fitted effect of over 55% in size
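GLP-1R inverse agonism mode: basal reporter luminescence in engineered HEK293 cells measured after one day of compound exposure at 37 deg C, with a 12 min room-temperature detection step.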
PTHR1 agonist: PTHR1 (human) receptor agonism | Q03431 | HEK293 GP2 PTHR1 cells, GloSensor cAMP luminescence, 1 h | Potency, µM (titrated, usually from 115 µM), usual class: activators | hit rate 0.075% among 410,000 | AID 743266; also: nearly all actives have a fitted effect of over 55% in size
Target sequence (Q03431 whole entry, looked up): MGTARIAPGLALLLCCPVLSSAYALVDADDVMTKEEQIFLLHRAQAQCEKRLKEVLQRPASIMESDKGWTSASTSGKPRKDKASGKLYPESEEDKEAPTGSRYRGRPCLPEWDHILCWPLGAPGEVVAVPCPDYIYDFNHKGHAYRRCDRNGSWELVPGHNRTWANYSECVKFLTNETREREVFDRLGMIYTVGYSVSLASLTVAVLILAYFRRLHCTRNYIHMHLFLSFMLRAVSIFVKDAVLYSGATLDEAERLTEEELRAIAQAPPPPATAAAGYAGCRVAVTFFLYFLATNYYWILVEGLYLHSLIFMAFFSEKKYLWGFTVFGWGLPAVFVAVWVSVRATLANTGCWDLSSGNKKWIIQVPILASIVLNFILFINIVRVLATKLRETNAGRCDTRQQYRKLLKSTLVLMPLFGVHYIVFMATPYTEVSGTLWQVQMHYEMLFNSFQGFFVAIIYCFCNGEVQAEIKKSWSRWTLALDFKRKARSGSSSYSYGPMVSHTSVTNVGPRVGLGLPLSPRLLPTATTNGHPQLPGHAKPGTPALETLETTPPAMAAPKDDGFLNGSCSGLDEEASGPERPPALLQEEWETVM
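HEK-293-derived GP2 cells expressing PTHR1 and a GloSensor cAMP reporter, 3,000/well, plated overnight, given luciferin plus IBMX (each 0.5 mM as added) for 1 h at 37 °C, then compound for 1 h at 37 °C. Luminescence was read after 15 min at room temperature.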
A number is an active result; – = inactive; ? = inconclusive; · = not tested or not shown. Unless noted, calls follow the shape of the dose curve; as a rule, active = well fitted curve in the direction sought with a large enough effect; inconclusive = small, poorly fitted or top-dose-only effect, or another doubt; inactive = no such curve, though single readings can be large; an effect the other way counts as inactive or inconclusive.

SMILES	HEK293 tox	LDHA inh	GLP-1R agonist	IDH1 R132H inh	GLP1R inv ag	PTHR1 agonist
CCN(CC)S(=O)(=O)c1ccc(NC(=O)CN(c2ccc(C)c(Cl)c2)S(C)(=O)=O)cc1	·	–	·	·	·	·
Cc1oc(-c2ccccc2)cc1C(=O)Nc1cccc(C(=O)O)c1	–	–	–	–	–	–
CCCCCC[n+]1c(-c2ccc(Cl)cc2Cl)csc1Nc1ccccc1	–	–	–	–	10µM	–
CCOc1ccc(-n2cc(-c3ccccc3)c3c(NCc4ccc(F)cc4)ncnc32)cc1	–	–	·	–	1.41µM	–
O=[N+]([O-])c1ccc(/C=N/N=C/c2ccc([N+](=O)[O-])o2)o1	10µM	–	–	–	?	–
Oc1ccccc1OCCOCCOc1ccccc1O	·	–	·	·	·	·
CCOc1ccc(C(=O)Nc2nonc2CC)cc1	·	–	·	·	·	·
CCCc1cc(C(=O)Nc2ccc(C(=O)c3ccc(F)cc3)cc2)n(C)n1	–	–	–	–	8.9µM	–
C=C[C@@H]1c2ccccc2N(S(=O)(=O)c2ccc(C)cc2)[C@H](c2ccccc2)C1(C#N)C#N	–	–	–	–	3.55µM	–
CC(c1cccc2ccccc12)N(C(=O)c1cccs1)C1CC1 (stereo unspecified)	·	–	·	·	·	·
O=C(Nc1ccccc1N1CCCCC1)C1CCN(S(=O)(=O)c2ccccc2C(F)(F)F)CC1	–	–	–	–	7.9µM	–
CCCCn1nc(C(=O)Nc2ccc(OCC#N)cc2)c2ccccc2c1=O	·	–	·	·	·	·
Cc1ccc(C(=O)OCC(=O)N(CCC#N)c2cccc(C(F)(F)F)c2)cc1[N+](=O)[O-]	·	–	·	·	·	·
COc1ccc(CC(=O)N2CC3(C)CC2CC(C)(C)C3)cc1 (stereo unspecified)	–	–	–	–	11µM	–
Oc1ccc(CN2CCC(Cc3ccccc3)CC2)c2cccnc12	?	–	–	–	?	–
O=C(CN1C(=O)c2ccccc2C1=O)N1CCCCC1	–	–	–	–	–	–
Cc1cc(=O)n2c(n1)NC(Nc1ccc(F)cc1)=NC2c1ccco1 (stereo unspecified)	·	–	·	·	·	·
COc1ccc(S(=O)(=O)N2CCC(N3CCN(c4ccccc4OC)CC3)CC2)cc1	–	-32	–	–	–	–
OCCN1CCN(c2ncnc3c2c(-c2ccccc2)cn3-c2ccc(Br)cc2)CC1	?	–	–	–	10µM	–
O=C(NNc1ccccc1)/C(=C\c1cccnc1)NC(=O)c1ccccc1	–	–	–	–	3.5µM	–
O=C(OCc1cc(=O)oc2cc(O)ccc12)c1ccc(F)cc1F	·	–	·	·	·	·
CN1CCN(c2nc3ccccc3nc2C(=O)Nc2ccccc2)CC1	·	–	·	·	·	·
CN1CCN(C2CCCCC2NS(=O)(=O)c2ccccc2)CC1 (stereo unspecified)	–	–	–	–	–	–
CC(C)=CC(=O)Nc1ccc(Br)cc1F	·	–	·	·	·	·
CCCCc1ccc(NC(=O)c2ccc(=O)n(Cc3cccc(C)c3)c2)cc1	–	–	–	–	7.1µM	–
SMILES	HEK293 tox	LDHA inh	GLP-1R agonist	IDH1 R132H inh	GLP1R inv ag	PTHR1 agonist
Oc1ccc(Cl)c2cccnc12	–	–	–	–	10µM	–
CCN(C(=O)c1cc2c(=O)[nH]c3ccc(C)cc3c2s1)c1ccc(F)cc1	–	–	–	–	–	–
Cc1cc(=O)n2c(n1)NC(Nc1ccc(F)cc1)=NC2c1cccs1 (stereo unspecified)	·	-37	·	·	·	·
CN(C(=O)CSc1cc(C(=O)c2nccn2C)c2ccccc2n1)c1ccccc1	?	–	–	–	10µM	–
O=C(Cn1cc(SCc2cccc(C(F)(F)F)c2)c2ccccc21)N1CCCCCC1	–	–	·	–	7.94µM	–
CCN1CCN(c2nc3ccccc3nc2NS(=O)(=O)c2cc(Cl)ccc2Cl)CC1	·	–	·	·	·	·
CN(c1ccccc1)S(=O)(=O)c1cccc(C(=O)NCCc2c[nH]c3ccccc23)c1	–	–	–	–	8.9µM	–
COc1cccc(-c2nc(-c3nc4ccccc4s3)cs2)c1OC	·	–	·	·	·	·
N#Cc1ccccc1-c1ccc(COC(=O)c2ccco2)cc1	·	–	·	·	·	·
Cc1cccc(C(=O)OCC(=O)c2cccs2)c1O	·	–	·	·	·	·
Cc1cccc(NC(=O)NCCc2c[nH]c3ccccc23)c1	–	–	–	–	8.9µM	–
O=C(O)CN1C(=O)/C(=C\c2cc(Br)ccc2OCc2ccc(Cl)cc2)SC1=S	–	-40	–	?	?	–
CCn1c(NCc2cc(Br)ccc2NS(=O)(=O)c2ccc(C)cc2)nc2ccccc21	–	–	–	–	11µM	–
CCN(CC)c1nc2ccccc2c(N)c1-c1ccccc1	–	?	–	–	2.5µM	–
COC(=O)c1scc(-c2ccc(C)cc2)c1S(=O)(=O)Nc1cc(C)c(Cl)cc1OC	–	–	·	–	10µM	–
COc1cc(OC)c(C(=O)OCC(=O)Nc2ccccc2)cc1OC	·	–	·	·	·	·
Cc1ccc(C(=O)Nc2cccc(C(=O)NCc3ccccc3)c2)cc1	–	–	–	–	13µM	–
C=CCN1C(=O)C(CC(=O)Nc2ccc(OCCC)cc2)N(CCCN2CCN(Cc3ccccc3)CC2)C1=S (stereo unspecified)	?	–	–	–	2.51µM	–
Cc1cccc(C)c1NC(=O)c1cc(S(=O)(=O)N2CCCc3ccccc32)ccc1F	–	–	·	–	3.16µM	–
O=C(CN1CCN(c2ccc(Cl)cc2)CC1)Nc1ccc(F)c(F)c1	–	–	–	–	2.8µM	–
CSCCC(NS(=O)(=O)c1cccc(C(F)(F)F)c1)C(=O)Nc1ccccc1N1CCCC1 (stereo unspecified)	–	–	–	–	10µM	–
COc1ccc(C(=O)/C=C/c2ccccc2)c(OC)c1	–	–	–	–	10µM	–
CCN(CC)CCn1c(=N)n(CC(O)COc2ccccc2C)c2ccccc21 (stereo unspecified)	?	–	·	·	10µM	?
O=C(C1CCCN(S(=O)(=O)c2ccc(Cl)cc2)C1)N(Cc1cccs1)C1CC1 (stereo unspecified)	–	–	–	–	10µM	–
Cc1cc(NC(=O)CSc2ncnc3ccccc23)ccc1Br	·	–	·	·	·	·
